About 79,000 compounds went through this panel and 15% of them were active in at least one assay; those are over-represented in the sample as a whole. Activity calls are given as the source filed them. Cut-off read from the data, not from the text of the source: active = growth inhibition above about 70%; inactive = the rest.
Tests used:
[1] = NCI Yeast Anticancer Drug Screen. Data for the rad50 strain (AID 155);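 note: 0% = growth of vehicle-only cultures of the same strain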; details: S. cerevisiae rad50 strain growth inhibition, hits give high values
Summary of the method: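 Readout: growth inhibition relative to vehicle-treated cultures. Compound exposure was carried out in a genetically defined yeast strain deficient in DNA damage repair.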

[2] = NCI Yeast Anticancer Drug Screen. Data for the mec2-1 strain (AID 157); details: S. cerevisiae mec2-1 strain, hits give high values
Summary of the method: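 Each compound was tested on mec2-1 yeast, a strain altered in DNA damage repair or cell cycle control. Growth inhibition is reported relative to vehicle.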

[3] = NCI Yeast Anticancer Drug Screen. Data for the sgs1 mgt1 strain (AID 161);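 note: 0% = growth of cultures given vehicle only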; details: S. cerevisiae sgs1 mgt1 strain, hits give high values
Summary of the method: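 Test agents were incubated with a DNA-repair-mutant yeast strain. Growth was then read and compared against vehicle-treated controls.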

[4] = NCI Yeast Anticancer Drug Screen. Data for the cln2 rad14 strain (AID 165);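 note: 0% = growth equal to vehicle treated cultures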; details: S. cerevisiae cln2 rad14 strain, hits give high values
Summary of the method: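 Test compounds were added to cln2 rad14 yeast cultures; inhibition of growth was then determined by comparison with vehicle treatment.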

[5] = NCI Yeast Anticancer Drug Screen. Data for the bub3 strain (AID 167); details: S. cerevisiae bub3 mutant strain, hits give high values
Summary of the method: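 Readout: yeast growth inhibition, expressed relative to vehicle-only wells. The test organism is a mutant strain from a panel with lesions in DNA repair or checkpoint genes.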

[6] = NCI Yeast Anticancer Drug Screen. Data for the mlh1 rad18 strain (AID 175); details: S. cerevisiae mlh1 rad18 strain growth inhibition, hits give high values
Summary of the method: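 Inhibition values reflect reduced growth of mutant yeast versus vehicle-treated controls following compound exposure; the mutations affect DNA damage repair.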

[7] = at 5.0 µM (retest, dose inferred, filed as 0.5)
[8] = at 50.0 µM (retest, dose inferred, filed as 5.0)

Measured: growth inhibition

Cn1c(COC(=O)NC2CCCCC2)c(COC(=O)NC2CCCCC2)c2ccc3cc(Cl)c(Cl)cc3c21
active: [5]; at 50.0 µM 72.7%
inactive: [1]; [7] 8% | [1]; [8] 31% | [1]; at 50.0 µM 18.1% | [2]; [7] -5% | [2]; [8] 8% | [2]; at 50.0 µM 23.2% | [3]; [7] -3% | [3]; [8] 29% | [3]; at 50.0 µM 56.5% | [4]; [7] 15% | [4]; [8] 12% | [4]; at 50.0 µM 49.2% | [5]; [7] 15% | [5]; [8] 30% | [6]; [7] 9% | [6]; [8] 11% | [6]; at 50.0 µM 21.8%

CCCCCCCCCCCC1N=C(N)N=C(N)N1c1cccc(Br)c1 (stereo unspecified)
active: [1]; [7] 99% | [1]; [8] 97% | [1]; at 50.0 µM 97.5% | [2]; [7] 100% | [2]; [8] 97% | [2]; at 50.0 µM 97.7% | [3]; [7] 98% | [3]; [8] 98% | [3]; at 50.0 µM 99.2% | [4]; [7] 99% | [4]; [8] 96% | [4]; at 50.0 µM 96.2% | [5]; [7] 99% | [5]; [8] 98% | [5]; at 50.0 µM 97% | [6]; [7] 99% | [6]; [8] 97% | [6]; at 50.0 µM 98.3%

OC(CSc1ccccc1)CN1CCN(c2ccc(Cl)cc2)CC1 (stereo unspecified)
inactive: [1]; [7] 8% | [2]; [7] 5% | [2]; [8] 43% | [2]; at 50.0 µM 25.5% | [3]; [7] 6% | [4]; [7] 9% | [4]; [8] 62% | [4]; at 50.0 µM 15.6% | [5]; [7] 7% | [6]; [7] 4% | [6]; at 50.0 µM 59.5%
active: [1]; [8] 73% | [1]; at 50.0 µM 84.2% | [3]; [8] 90% | [3]; at 50.0 µM 79% | [5]; [8] 76% | [5]; at 50.0 µM 80.8% | [6]; [8] 73%

O=C1C(=O)c2cccnc2-c2ncccc21
active: [1]; [7] 93% | [1]; [8] 98% | [1]; at 50.0 µM 90.8% | [2]; [7] 95% | [2]; [8] 98% | [2]; at 50.0 µM 93.6% | [3]; [7] 95% | [3]; [8] 99% | [3]; at 50.0 µM 93.2% | [4]; [7] 73% | [4]; [8] 96% | [4]; at 50.0 µM 91% | [5]; [7] 96% | [5]; [8] 98% | [5]; at 50.0 µM 92.2% | [6]; [7] 94% | [6]; [8] 98% | [6]; at 50.0 µM 91.5%

CCOc1ccc(C(C[N+](=O)[O-])Sc2ccccc2N)cc1 (stereo unspecified)
inactive: [1]; [7] 36% | [1]; [8] 47% | [2]; [7] 36% | [2]; [8] 46% | [3]; [7] 42% | [3]; [8] 57% | [4]; [7] 29% | [4]; [8] 29% | [5]; [7] 32% | [6]; [7] 45% | [6]; [8] 59%
active: [1]; at 50.0 µM 73.5% | [2]; at 50.0 µM 92.1% | [3]; at 50.0 µM 92.7% | [4]; at 50.0 µM 83.9% | [5]; [8] 72% | [5]; at 50.0 µM 91.7% | [6]; at 50.0 µM 87%

COc1cc(N(CCC#N)CCC#N)ccc1/C(N=Nc1ccc([N+](=O)[O-])cc1)=N/NC(=O)c1cc(Br)ccc1O
inactive: [1]; [7] 6% | [1]; [8] 27% | [1]; at 50.0 µM 63% | [2]; [7] 14% | [2]; [8] 42% | [2]; at 50.0 µM 44.6% | [3]; [7] -6% | [3]; [8] 35% | [3]; at 50.0 µM 40.6% | [4]; [7] 10% | [4]; [8] 11% | [4]; at 50.0 µM 55.1% | [5]; [7] 8% | [5]; [8] 48% | [5]; at 50.0 µM 51% | [6]; [7] 15% | [6]; [8] 37% | [6]; at 50.0 µM 46.1%

O=C(Nc1ccc(Cl)c(Cl)c1)Nc1ccccc1O
inactive: [1]; [7] 5% | [1]; [8] 50% | [1]; at 50.0 µM 46.2% | [2]; [7] 6% | [2]; [8] 35% | [2]; at 50.0 µM 39.9% | [3]; [7] 0% | [3]; [8] 31% | [3]; at 50.0 µM 48.8% | [4]; [7] 12% | [4]; [8] 39% | [4]; at 50.0 µM 53.3% | [5]; [7] 46% | [5]; at 50.0 µM 64% | [6]; [7] 1% | [6]; [8] 54%
active: [5]; [8] 78% | [6]; at 50.0 µM 76.2%

COC(=O)c1cc([N+](=O)[O-])cc([N+](=O)[O-])c1Cl
active: [1]; [7] 99% | [1]; [8] 99% | [1]; at 50.0 µM 91.2% | [2]; [7] 99% | [2]; [8] 99% | [2]; at 50.0 µM 93.2% | [3]; [7] 100% | [3]; [8] 99% | [3]; at 50.0 µM 93.7% | [4]; [7] 77% | [4]; [8] 99% | [4]; at 50.0 µM 92.4% | [5]; [7] 99% | [5]; [8] 99% | [5]; at 50.0 µM 92.8% | [6]; [7] 100% | [6]; [8] 99% | [6]; at 50.0 µM 92.2%

CN(Cc1ccccc1)c1ccc(SC#N)cc1
inactive: [1]; [7] -2% | [2]; [7] -4% | [2]; [8] 61% | [3]; [7] -5% | [4]; [7] -5% | [4]; [8] -4% | [4]; at 50.0 µM 24.6% | [5]; [7] 6% | [6]; [7] 3%
active: [1]; [8] 82% | [1]; at 50.0 µM 81% | [2]; at 50.0 µM 87.5% | [3]; [8] 90% | [3]; at 50.0 µM 79.5% | [5]; [8] 80% | [5]; at 50.0 µM 92.7% | [6]; [8] 85% | [6]; at 50.0 µM 89%

CC1=C(Cl)C[C@@H](/C(C)=C\Cl)O[C@@]1(O)C(Br)Br
active: [1]; [8] 92% | [1]; at 50.0 µM 91.8% | [2]; [8] 94% | [2]; at 50.0 µM 93.4% | [3]; [8] 93% | [3]; at 50.0 µM 93.5% | [4]; [8] 90% | [4]; at 50.0 µM 91.2% | [5]; [8] 91% | [5]; at 50.0 µM 92.3% | [6]; [8] 92%
inactive: [1]; [7] 31% | [2]; [7] 24% | [3]; [7] 40% | [4]; [7] 20% | [5]; [7] 40% | [6]; [7] 65% | [6]; at 50.0 µM 15.1%

CCCCCCCCc1cc(Cl)c(O)c(Cl)c1
inactive: [1]; [7] 3% | [2]; [7] -8% | [3]; [7] -14% | [4]; [7] -13% | [5]; [7] -11% | [5]; [8] 66% | [6]; [7] -10%
active: [1]; [8] 75% | [1]; at 50.0 µM 99.5% | [2]; [8] 90% | [2]; at 50.0 µM 99.6% | [3]; [8] 98% | [3]; at 50.0 µM 99.2% | [4]; [8] 97% | [4]; at 50.0 µM 99.6% | [5]; at 50.0 µM 98.7% | [6]; [8] 98% | [6]; at 50.0 µM 99.3%

Cc1cc(I)nc2ccccc12
inactive: [1]; [7] 0% | [1]; [8] 15% | [1]; at 50.0 µM 68.4% | [2]; [7] -1% | [2]; [8] 1% | [2]; at 50.0 µM 21.2% | [3]; [7] -3% | [3]; [8] 8% | [3]; at 50.0 µM 59% | [4]; [7] -3% | [4]; [8] -18% | [4]; at 50.0 µM -18.4% | [5]; [7] -6% | [5]; [8] -13% | [5]; at 50.0 µM 26.8% | [6]; [7] -2% | [6]; [8] -12% | [6]; at 50.0 µM 48.7%

— PubChem BioAssay (NCI)
